The panel holds about 79,000 compounds, 15% with a hit somewhere; the sample as a whole holds those more often. Calls of active or inactive are those of the source. Rule as the data show it: active = growth inhibition above about 70%; inactive = the rest.
Legend:
[1] = NCI Yeast Anticancer Drug Screen. Data for the wt1 strain (AID 149);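 also: 0% = growth of vehicle-treated wt1 cultures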; settings: S. cerevisiae wt1 strain (SPY 50644) growth inhibition, hits give high values
Outline: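 Vehicle-normalised growth inhibition; strain wt1; compound exposure.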

[2] = NCI Yeast Anticancer Drug Screen. Data for the rad50EPP+ strain (AID 151);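 also: 0% = growth of vehicle-treated control cultures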; settings: S. cerevisiae rad50 mutant strain, hits give high values
Outline: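 Growth inhibition read against vehicle controls in rad50EPP+ yeast, a strain altered in DNA damage repair, after compound exposure.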

[3] = NCI Yeast Anticancer Drug Screen. Data for the mgt1 strain (AID 153); settings: S. cerevisiae mgt1 mutant growth inhibition, hits give high values
Outline: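 mgt1 yeast grown with test compound; read-out is growth inhibition versus vehicle-treated cultures.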

[4] = NCI Yeast Anticancer Drug Screen. Data for the rad50 strain (AID 155);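 also: 0% = growth of vehicle-only cultures of the same strain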; settings: S. cerevisiae rad50 strain growth inhibition, hits give high values
Outline: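 A DNA repair-deficient yeast mutant serves as the test organism; compound-induced growth inhibition is calculated against vehicle-treated cells.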

[5] = NCI Yeast Anticancer Drug Screen. Data for the mec2-1 strain (AID 157); settings: S. cerevisiae mec2-1 strain, hits give high values
Outline: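 Yeast mec2-1 mutant treated with compound. Readout: growth inhibition vs vehicle controls.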

[6] = NCI Yeast Anticancer Drug Screen. Data for the sgs1 mgt1 strain (AID 161);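 also: 0% = growth of cultures given vehicle only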; settings: S. cerevisiae sgs1 mgt1 strain, hits give high values
Outline: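 Read-out: growth inhibition vs vehicle controls. Cells: mutant yeast strain deficient in DNA damage repair.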

[7] = NCI Yeast Anticancer Drug Screen. Data for the CLN2oe strain (AID 163);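 also: 0% = growth of vehicle-only control cultures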; settings: S. cerevisiae CLN2oe strain, hits give high values
Outline: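 Read-out: yeast growth inhibition, expressed relative to vehicle-only controls. The strain bears an engineered cell-cycle alteration.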

[8] = NCI Yeast Anticancer Drug Screen. Data for the bub3 strain (AID 167); settings: S. cerevisiae bub3 mutant strain, hits give high values
Outline: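 Inhibition values come from growth of compound-treated mutant yeast normalised to vehicle-treated controls.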

[9] = NCI Yeast Anticancer Drug Screen. Data for the wt2 strain (AID 169);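 also: 0% = growth of vehicle-treated yeast cultures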; settings: S. cerevisiae wt2 strain growth inhibition, hits give high values
Outline: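 Read-out: growth inhibition versus vehicle-treated control cultures after compound exposure of the yeast strain.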

[10] = NCI Yeast Anticancer Drug Screen. Data for the mlh1 strain (AID 171);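 also: 0% = growth of vehicle-treated control cultures of the same strain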; settings: S. cerevisiae mlh1 strain growth inhibition, hits give high values
Outline: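 Read-out: growth inhibition versus vehicle controls. Strain: engineered yeast with a defined DNA repair or cell cycle defect, compound-treated.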

[11] = NCI Yeast Anticancer Drug Screen. Data for the sgs1 strain (AID 173);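 also: 0% = growth of vehicle-only control cultures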; settings: S. cerevisiae sgs1 mutant, hits give high values
Outline: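 Read-out: yeast growth inhibition relative to vehicle controls, following compound exposure of a strain with a defined DNA repair/cell cycle alteration.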

[12] = NCI Yeast Anticancer Drug Screen. Data for the mlh1 rad18 strain (AID 175); settings: S. cerevisiae mlh1 rad18 strain growth inhibition, hits give high values
Outline: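 Yeast w/ defined DNA-repair lesions; compound exposure; growth vs vehicle controls → % inhibition.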

[13] = NCI Yeast Anticancer Drug Screen. Data for the rad18 strain (AID 177); settings: S. cerevisiae rad18 mutant growth inhibition, hits give high values
Outline: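 Readout: growth inhibition vs vehicle controls. Cells: genetically altered yeast strain, DNA repair defect.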

[14] = NCI Yeast Anticancer Drug Screen. Data for the rad14 strain (AID 159);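 also: 0% = growth of vehicle-treated control cultures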; settings: S. cerevisiae rad14 strain growth inhibition, hits give high values
Outline: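 Vehicle-treated cultures served as the baseline for growth inhibition of a DNA repair-mutant yeast strain exposed to each compound.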

[15] = NCI Yeast Anticancer Drug Screen. Data for the cln2 rad14 strain (AID 165);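 also: 0% = growth equal to vehicle treated cultures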; settings: S. cerevisiae cln2 rad14 strain, hits give high values
Outline: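 cln2 rad14 yeast strain; compound exposure; growth inhibition read vs vehicle controls.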

[16] = at 5.0 µM (retest, dose inferred, filed as 0.5)
[17] = at 50.0 µM (retest, dose inferred, filed as 5.0)

Measured: growth inhibition

O=S(=O)(Oc1c(Cl)cc(Cl)cc1Cl)c1ccccc1
active: [2]; at 33.0 µM 71% | [2]; at 100.0 µM 89%
inactive: [1]; at 1.2 µM -4% | [1]; at 3.7 µM -7% | [1]; at 11.0 µM -9% | [1]; at 33.0 µM -11% | [1]; at 100.0 µM -5% | [2]; at 1.2 µM 8% | [2]; at 3.7 µM 23% | [2]; at 11.0 µM 37% | [3]; at 1.2 µM -3% | [3]; at 3.7 µM -5% | [3]; at 11.0 µM -2% | [3]; at 33.0 µM 9% | [3]; at 100.0 µM 30% | [4]; at 1.2 µM 0% | [4]; at 3.7 µM 3% | [4]; [16] 8% | [4]; at 11.0 µM 10% | [4]; at 33.0 µM 14% | [4]; [17] 12% | [4]; at 50.0 µM 10.2% | [4]; at 100.0 µM 14% | [5]; at 1.2 µM -4% | [5]; at 3.7 µM -1% | [5]; [16] -9% | [5]; at 11.0 µM 1% | [5]; at 33.0 µM 4% | [5]; [17] 20% | [5]; at 50.0 µM 40.5% | [5]; at 100.0 µM 13% | [6]; [16] 2% | [6]; [17] 47% | [6]; at 50.0 µM 66.3% | [7]; at 1.2 µM -1% | [7]; at 3.7 µM -4% | [7]; at 11.0 µM -14% | [7]; at 33.0 µM -14% | [7]; at 100.0 µM -8% | [8]; at 1.2 µM -1% | [8]; at 3.7 µM -4% | [8]; [16] 0% | [8]; at 11.0 µM -2% | [8]; at 33.0 µM 0% | [8]; [17] -8% | [8]; at 50.0 µM 55.4% | [8]; at 100.0 µM 14% | [9]; at 1.2 µM -1% | [9]; at 3.7 µM -4% | [9]; at 11.0 µM -7% | [9]; at 33.0 µM -2% | [9]; at 100.0 µM 10% | [10]; at 1.2 µM -1% | [10]; at 3.7 µM -2% | [10]; at 11.0 µM -10% | [10]; at 33.0 µM 13% | [10]; at 100.0 µM 28% | [11]; at 1.2 µM -3% | [11]; at 3.7 µM -1% | [11]; at 11.0 µM 11% | [11]; at 33.0 µM 22% | [11]; at 100.0 µM 11% | [12]; [16] -7% | [12]; [17] 56% | [12]; at 50.0 µM 63.6% | [13]; at 1.2 µM -3% | [13]; at 3.7 µM 4% | [13]; at 11.0 µM 12% | [13]; at 33.0 µM 19% | [13]; at 100.0 µM 30%

COc1cc(NCCCCCNC(C)C)c2ncccc2c1Cl
inactive: [1]; at 1.2 µM -2% | [1]; at 3.7 µM 3% | [1]; at 11.0 µM 1% | [1]; at 33.0 µM 2% | [1]; at 100.0 µM -8% | [2]; at 1.2 µM 1% | [2]; at 3.7 µM -1% | [2]; at 11.0 µM 1% | [2]; at 33.0 µM 9% | [2]; at 100.0 µM 13% | [3]; at 1.2 µM -5% | [3]; at 3.7 µM -3% | [3]; at 11.0 µM 1% | [3]; at 33.0 µM 3% | [3]; at 100.0 µM 33% | [4]; at 1.2 µM -1% | [4]; at 3.7 µM 2% | [4]; [16] 8% | [4]; at 11.0 µM 4% | [4]; at 33.0 µM 7% | [4]; [17] 12% | [4]; at 50.0 µM 49.7% | [4]; at 100.0 µM 24% | [5]; at 1.2 µM -1% | [5]; at 3.7 µM 2% | [5]; [16] -3% | [5]; at 11.0 µM 3% | [5]; at 33.0 µM 4% | [5]; [17] 13% | [5]; at 50.0 µM 6.65% | [5]; at 100.0 µM 10% | [14]; at 1.2 µM 0% | [14]; at 3.7 µM 5% | [14]; at 11.0 µM 15% | [14]; at 33.0 µM 24% | [14]; at 100.0 µM 24% | [6]; [16] 5% | [6]; [17] 28% | [6]; at 50.0 µM 52.5% | [7]; at 1.2 µM 0% | [7]; at 3.7 µM -6% | [7]; at 11.0 µM 6% | [7]; at 33.0 µM 14% | [7]; at 100.0 µM 36% | [8]; at 1.2 µM -2% | [8]; at 3.7 µM -1% | [8]; [16] 6% | [8]; at 11.0 µM 3% | [8]; at 33.0 µM 11% | [8]; [17] 38% | [8]; at 50.0 µM 36.5% | [8]; at 100.0 µM 25% | [9]; at 1.2 µM -2% | [9]; at 3.7 µM -1% | [9]; at 11.0 µM 0% | [9]; at 33.0 µM 7% | [9]; at 100.0 µM 6% | [10]; at 1.2 µM -1% | [10]; at 3.7 µM -1% | [10]; at 11.0 µM 1% | [10]; at 33.0 µM 7% | [10]; at 100.0 µM 15% | [11]; at 1.2 µM -1% | [11]; at 3.7 µM -2% | [11]; at 11.0 µM 3% | [11]; at 33.0 µM 13% | [11]; at 100.0 µM 23% | [12]; [16] 5% | [12]; [17] 38% | [12]; at 50.0 µM 56.8% | [13]; at 1.2 µM -1% | [13]; at 3.7 µM -4% | [13]; at 11.0 µM -1% | [13]; at 33.0 µM 5% | [13]; at 100.0 µM 13%

COc1ccc2nc(N/N=C/c3sccc3C)cc(C)c2c1
active: [1]; at 33.0 µM 96% | [1]; at 100.0 µM 95% | [2]; at 100.0 µM 76% | [4]; at 33.0 µM 94% | [4]; at 50.0 µM 85.5% | [4]; at 100.0 µM 94% | [5]; at 33.0 µM 96% | [5]; at 50.0 µM 87.5% | [5]; at 100.0 µM 95% | [6]; [16] 96% | [6]; [17] 96% | [6]; at 50.0 µM 84.1% | [7]; at 33.0 µM 96% | [7]; at 100.0 µM 94% | [15]; [16] 95% | [15]; [17] 95% | [15]; at 50.0 µM 81% | [8]; [16] 96% | [8]; at 33.0 µM 98% | [8]; [17] 98% | [8]; at 50.0 µM 86% | [8]; at 100.0 µM 96% | [9]; at 33.0 µM 98% | [9]; at 100.0 µM 96% | [10]; at 33.0 µM 97% | [10]; at 100.0 µM 92% | [11]; at 33.0 µM 98% | [11]; at 100.0 µM 95% | [12]; [17] 83% | [12]; at 50.0 µM 87.8% | [13]; at 33.0 µM 98% | [13]; at 100.0 µM 96%
inactive: [1]; at 1.2 µM -39% | [1]; at 3.7 µM -32% | [1]; at 11.0 µM -6% | [2]; at 1.2 µM -18% | [2]; at 3.7 µM -19% | [2]; at 11.0 µM -21% | [2]; at 33.0 µM 15% | [4]; at 1.2 µM -22% | [4]; at 3.7 µM -27% | [4]; [16] 4% | [4]; at 11.0 µM -12% | [4]; [17] 68% | [5]; at 1.2 µM -13% | [5]; at 3.7 µM 4% | [5]; [16] -10% | [5]; at 11.0 µM 12% | [5]; [17] 56% | [7]; at 1.2 µM -2% | [7]; at 3.7 µM -6% | [7]; at 11.0 µM -1% | [8]; at 1.2 µM 12% | [8]; at 3.7 µM 14% | [8]; at 11.0 µM 38% | [9]; at 1.2 µM 18% | [9]; at 3.7 µM 4% | [9]; at 11.0 µM 27% | [10]; at 1.2 µM 8% | [10]; at 3.7 µM -3% | [10]; at 11.0 µM 35% | [11]; at 1.2 µM -30% | [11]; at 3.7 µM -45% | [11]; at 11.0 µM -16% | [12]; [16] -5% | [13]; at 1.2 µM 5% | [13]; at 3.7 µM 16% | [13]; at 11.0 µM 8%

Source: PubChem BioAssay (NCI)
